Screens (PubChem BioAssay)
SW480 rerep: A quantitative high throughput screen for small molecules that induce DNA re-replication in SW480 colon adenocarcinoma cells | SW480 DNA re-replication, Hoechst DNA content imaging, 48 h | Potency, µM (series often up to 46.1 µM), for the others: at the highest dose re-replication activation, hits mostly activators | hit rate 1.8% among 340,000 | AID 624297, 2012; further: % of control where 0% means no effect; nearly all actives have a fitted effect of over 55% in size
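Compounds, transferred as 23 nL by pin tool, were incubated with cells for 48 hr; DNA content per nucleus was then quantified by Hoechst staining and fluorescence plate imaging.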
HT1080-NT tox: qHTS for induction of synthetic lethality in tumor cells producing 2HG: qHTS for the HT-1080-NT fibrosarcoma cell line | HT-1080-NT fibrosarcoma viability, CellTiter-Glo ATP luminescence, 48 h | Potency, µM (doses to about 46.1 µM), inactives show at the highest dose activity, negative = less viability, usual class: cytotoxic | hit rate 1.6% among 360,000;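 further: NT is the 2HG producing partner of a matched IDH1 knockdown line; 0% = DMSO-treated cells and -100% = media-only wells without cells; nearly all actives have a fitted effect of over 55% in size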
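Read-out is CellTiter-Glo luminescence after 10 minutes at room temperature, following 48 hours' compound treatment of HT-1080-NT cells (750 cells/well, RPMI, 5% FBS, 37 degrees C).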
MCF10A rerep: A quantitative high throughput screen for small molecules that induce DNA re-replication in MCF 10a normal breast cells | MCF 10A DNA re-replication, Hoechst nuclear intensity, 48 h | Potency, µM (top dose mostly 46.1 µM), without a hit: at the highest dose activity, positive = re-replication, usual class: activators | hit rate 2.9% among 350,000; further: % of control where 0% means no effect; nearly all actives have a fitted effect of over 50% in size
HT1080 IDH1KD tx: qHTS for induction of synthetic lethality in tumor cells producing 2HG: qHTS for the HT-1080-IDH1KD cell line | Potency, µM (top dose mostly 46.1 µM), for the others: at the highest dose activity, negative = toxicity, usual class: cytotoxic | hit rate 2% among 360,000 | HT-1080 IDH1 knockdown viability, ATP luminescence, 48 h;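 further: 0% = DMSO wells and -100% = cell-free medium wells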
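% activity derives from luminescence (CellTiter-Glo), normalised to DMSO and no-cell wells. HT-1080-IDH1KD cells, 750/well, had 48 h compound exposure at 37 °C.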
KB-V1 MDR tox: qHTS assay for MDR1-selective chemotherapeutics: Primary screen using the drug-selected MDR subline cells KB-V1; Potency, µM (top dose mostly 46.1 µM), most hits filed as cytotoxic; KB-V1 MDR cells viability, CellTiter-Glo, 72 h; hit rate 3.4% among 400,000; further: on the % scale 0 is the no-effect control and ±100 the full control effect; nearly all actives have a fitted effect of over 60% in size
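In this primary screen, KB-V1 cells overexpressing P-gp are incubated with library compounds (lowest to highest concentration) for 72 h at 37 degrees C before a luminescent ATP viability read.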
KB-3-1 cytotox: qHTS assay for MDR1-selective chemotherapeutics: Primary screen using the parental adenocarcinoma cell KB-3-1. KB-3-1 viability, CellTiter-Glo ATP luminescence, 72 h. Potency, µM (doses to about 46.1 µM), actives largely listed as cytotoxic. hit rate 1.4% among 400,000; further: on the % scale 0 is the no-effect control and ±100 the full control effect; nearly all actives have a fitted effect of over 60% in size
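Screening of KB-3-1 cells (DMEM, 10% FBS, phenol-red free) ran from lowest to highest compound concentration; after 72 h at 37 °C viability was read luminescently and curves fitted.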
Active calls of the source: *; i = inactive; ? = inconclusive; nt = no result given. Most compounds without a hit are left out; they make up all but 8% or so of the library. The call rests on the fitted dose curve; in most records, active means well fitted curve in the direction sought with a large enough effect; inconclusive means small, poorly fitted or top-dose-only effect, or another doubt; inactive means no such curve, though single readings can be large; an effect the other way counts as inactive or inconclusive. Potency means the concentration at half of the fitted maximal effect.

SMILES | SW480 rerep | HT1080-NT tox | MCF10A rerep | HT1080 IDH1KD tx | KB-V1 MDR tox | KB-3-1 cytotox
Cc1cccc(N2CCN(S(=O)(=O)c3ccc4c(c3)CCC(=O)N4)CC2C)c1 (stereo not drawn) | 18% | -13% | ? | -27% | 15µM* | i
CC(C)(C)C1=NN(c2ccc([N+](=O)[O-])cc2)C(c2ccccc2)C1 (stereo not drawn) | 7% | -18% | 19% | -24% | i | i
COc1cc(OC)c(/C=C/c2cc3ccccc3c[n+]2C)c(OC)c1 | nt | nt | nt | nt | i | 0.92µM*
CC1(C)Cc2c(c(-c3ccco3)nc3sc4c(NCCCO)ncnc4c23)CO1 | -6% | 0% | 1% | -4% | ? | i
COc1ccc(N(CC(=O)Nc2cc(C)ccc2OC)S(=O)(=O)c2c(C)noc2C)cc1 | ? | ? | ? | ? | 9.2µM* | ?
CCOc1ccccc1NC(=O)C(OC(=O)c1cnccn1)c1ccccc1 (stereo not drawn) | 1% | 10% | 3% | 2% | 18µM* | i
CN(CCC(=O)Nc1ccc2c(c1)OCO2)Cc1ccccc1 | -2% | -2% | -2% | -7% | i | i
COC(=O)c1c(NC(=O)c2ccccc2)sc2c1CC(C)(C)NC2(C)C | 0% | -3% | 1% | 0% | i | i
CC(/C=C1\SC(=S)N(NC(=O)c2cccc(O)c2)C1=O)=C\c1ccccc1 | -5% | -9% | 12µM* | -2% | ? | i
CCN(CC)c1ccc(NC(=O)CSc2nc(C3CC3)nc3ccccc23)cc1C | 8.2µM* | 9.2µM* | 6.5µM* | 6.5µM* | 6.5µM* | 4.6µM*
CCc1cc2c(COC(=O)c3cccc(NS(C)(=O)=O)c3)cc(=O)oc2cc1O | 28% | ? | 9.2µM* | ? | i | i
COc1cccc(N2CCN(C(=O)c3cc4cc5cc(C)ccc5nc4s3)CC2)c1 | nt | nt | nt | nt | i | i
COc1ccc(-c2cc(-c3ccccc3O)[nH]n2)cc1OC | -22% | ? | ? | ? | i | i
CCOC(=O)c1sc2nc(CSc3ccccc3)nc(N3CCC(C(N)=O)CC3)c2c1C | 0% | ? | ? | 23µM* | ? | i
Cc1ccc(NC(=O)Cc2ccc(Cl)cc2)cc1S(=O)(=O)N1CCCCCC1 | -30% | ? | 12% | ? | i | ?
CNc1ccc(C=O)cc1Br | nt | nt | nt | nt | i | i
Clc1ncnc2scc(-c3ccccc3)c12 | 1% | 0% | 0% | 8% | i | i
COc1ccc2c(c1)CCc1c(C(=O)Nc3c(C)nn(Cc4c(Cl)cccc4Cl)c3C)noc1-2 | nt | nt | nt | nt | i | i
Nc1ccccc1O | ? | 21µM* | ? | 18µM* | i | i
CCC(Oc1ccccc1)C(=O)Nc1cc(-c2ccccc2OC)nn1-c1ccccc1 (stereo not drawn) | nt | nt | nt | nt | i | i
Cc1ccc(S(=O)(=O)CCC(=O)c2ccc(F)cc2)cc1 | ? | ? | 4.6µM* | ? | i | i
COc1cccc(-n2cnc3sc(C)c(C)c3c2=O)c1 | -3% | -1% | -1% | -1% | 21µM* | i
CCOC(=O)c1sc2nc(C)nc(NCc3ccc(Cl)cc3)c2c1C | 7% | ? | 15% | ? | ? | ?
COc1ccc(Cl)cc1NC(=O)Cn1cnc2c1c(=O)n(C)c(=O)n2C | nt | nt | nt | nt | i | i
Cc1cccc2c1-c1sc(C(=O)NCCCN3CCCC(C)C3)cc1CO2 (stereo not drawn) | 18µM* | 21µM* | 23µM* | 21µM* | i | i
SMILES | SW480 rerep | HT1080-NT tox | MCF10A rerep | HT1080 IDH1KD tx | KB-V1 MDR tox | KB-3-1 cytotox
CCN(CC)c1ccc(/C=N/NC(=O)c2ccco2)cc1 | 5.8µM* | ? | 4.1µM* | 2.6µM* | i | 3.7µM*
O=C(NCCCN1CCOCC1)c1ccc(/C=C2\Oc3ccccc3N(Cc3ccccc3F)C2=O)cc1 | ? | 4% | 5.2µM* | 1% | i | i
COc1ccc(NS(=O)(=O)c2ccc(NC(=O)c3ccccn3)cc2)cc1 | -12% | -3% | 15% | -5% | i | i
Cc1cc(C)c2nc(N3C(=O)C(O)=C(C(=O)c4ccco4)C3c3cccc(O)c3)sc2c1 (stereo not drawn) | 1% | -1% | 21µM* | 4% | ? | i
COC(=O)C1=CN(Cc2ccc(OC)c(OC)c2)C=C(C(=O)OC)C1c1ccc(F)cc1 | 21µM* | -20% | 18µM* | 1% | i | ?
O=C(CCc1ccccc1)NNC(=O)Nc1ccc(Br)cc1 | 3% | 4% | 0% | 1% | i | i
O=C(O)c1ccc(NC(=S)NC(=O)c2cccc(COc3ccccc3)c2)cc1 | -20% | -3% | -1% | -8% | i | i
CCCCCC(=O)N/N=C/c1ccc([N+](=O)[O-])o1 | 8.9µM* | ? | 28% | ? | i | i
Cc1nn2c(-c3ccccc3)ccnc2c1-c1ccccc1 | 19% | 9% | ? | 4% | 15µM* | i
CCOC(=O)c1ccc(NC(=O)CN2C(=O)c3cccnc3Sc3ccccc32)cc1 | nt | nt | nt | nt | i | i
CCc1ccc(N2CC(C)Cn3c2nc2c3c(=O)n(CC(=O)O)c(=O)n2C)cc1 (stereo not drawn) | nt | nt | nt | nt | ? | i
C(=N\Nc1nc2ccccc2[nH]1)/c1ccc2ncccc2c1 | -51% | 0.65µM* | ? | 0.73µM* | ? | 1µM*
